The values below come from PubChem BioAssay (EPA / NIEHS).

The source made the active and inactive calls. Rule for the calls: active = hit-call score of the fitted dose curve at least 0.9, where 1 is the maximum; inactive = score below 0.9.

Read-out in assay [1]: C-C motif chemokine 2 (Homo sapiens) (UniProt P13500)
Briefly: BSK_KF3CT_MCP1: BioMAP Diversity Plus: KF3CT Assay for Monocyte Chemoattractant Protein 1 (MCP1/CCL2) Biomarker Activity (AID 2283073). The conditions noted are these: primary human keratinocytes with fibroblasts; actives raise or lower the signal. The method in brief: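 Biomarker MCP-1 is measured by ELISA in primary human keratinocytes co-cultured with foreskin fibroblasts, 24 h after chemical treatment; DMSO serves as the negative control and activity baseline.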

Read-out in assay [2]: Matrix Metallopeptidase 9 (MMP9), MMP9 (gene 4318)
Briefly: BSK_KF3CT_MMP9: BioMAP Diversity Plus: KF3CT Assay for Matrix Metallopeptidase 9 (MMP9) Biomarker Activity (AID 2283074).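 For AC50: MMP9 protein level quantified by ELISA in the co-culture.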 Particulars: primary human keratinocytes with fibroblasts; actives raise or lower the signal. The method in brief: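 Human keratinocyte and foreskin fibroblast co-culture exposed to chemicals for 24 h; MMP9 biomarker measured by ELISA, bidirectional fitting relative to DMSO; cytotoxicity tracked by SRB total protein staining in parallel cultures.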

Read-out in assay [3]: urokinase plasminogen activator (uPA), PLAU (gene 5328)
Briefly: BSK_KF3CT_uPA: BioMAP Diversity Plus: KF3CT Assay for urokinase plasminogen activator (uPA) Biomarker Activity (AID 2283075). The conditions noted are these: primary human keratinocytes with fibroblasts; actives raise or lower the signal. The method in brief:
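Primary human keratinocyte/foreskin fibroblast co-culture exposed to chemical; uPA measured by ELISA at 24 h. Bidirectional fit versus DMSO, with parallel SRB total-protein staining for cytotoxicity.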

Read-out in assay [4]: CD40, CD40 (gene 958)
Briefly: BSK_LPS_CD40: BioMAP Diversity Plus: LPS Assay for CD40 Biomarker Activity (AID 2283076). Particulars: primary human HUVEC with PBMC; actives raise or lower the signal. The method in brief:
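Using a multiplexed primary human co-culture (umbilical vein endothelium plus PBMC), CD40 was read by ELISA 24 h after dosing, with cytotoxicity tracked by sulforhodamine B staining of parallel cultures and activity fitted bidirectionally versus DMSO.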

Read-out in assay [5]: E-selectin (Homo sapiens) (UniProt P16581)
The assay can be described thus: BSK_LPS_Eselectin: BioMAP Diversity Plus: LPS Assay for Eselectin Biomarker Activity (AID 2283077). Particulars: primary human HUVEC with PBMC; actives raise or lower the signal. The gist of the method: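 Dose chemical onto LPS-driven HUVEC/PBMC co-culture; after 24 h, run ELISA for E-selectin; fit up- and down-going responses relative to DMSO control.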

Read-out in assay [6]: Interleukin-8 (IL8), CXCL8 (gene 3576)
Briefly: BSK_LPS_IL8: BioMAP Diversity Plus: LPS Assay for Interleukin-8 (IL8) Biomarker Activity (AID 2283078). Particulars: primary human HUVEC with PBMC; actives raise or lower the signal. The gist of the method: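 In this LPS system, chemical-treated human umbilical vein endothelium/PBMC co-cultures were harvested at 24 h for IL-8 ELISA.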

Assay [7] is described as follows: BSK_LPS_SRB: Viability Assessment in the BioMAP Diversity Plus: LPS Assay (AID 2283079).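 Note: total protein by sulforhodamine B absorbance as a cytotoxicity measure; measured one day after compound addition; fitted in both directions against DMSO so loss or gain of signal counts.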 The conditions noted are these: primary human HUVEC with PBMC. The gist of the method: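 Cytotoxicity endpoint in human endothelial–PBMC co-culture: 24 h exposure, then SRB (0.1%) staining, 560 nm read.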
Read-out in assay [8]: Interleukin-1 alpha (IL1a), IL1A (gene 3552)
Briefly: BSK_LPS_IL1a: BioMAP Diversity Plus: LPS Assay for Interleukin-1 alpha (IL1a) Biomarker Activity (AID 2283080). Particulars: primary human HUVEC with PBMC; actives raise or lower the signal. The gist of the method: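 Primary human HUVEC and PBMC co-culture stimulated with LPS is dosed and harvested at 24 h. Both increases and decreases in ELISA-measured IL-1a are scored relative to DMSO.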

Read-out in assay [9]: Monocyte Chemoattractant Protein-1 (MCP1), CCL2 (gene 6347)
Briefly: BSK_LPS_MCP1: BioMAP Diversity Plus: LPS Assay for Monocyte Chemoattractant Protein-1 (MCP1) Biomarker Activity (AID 2283081).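 For AC50: secreted MCP-1 protein quantified by ELISA in culture supernatant.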 Particulars: primary human HUVEC with PBMC; actives raise or lower the signal. The method in brief: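 Values derive from bidirectional fitting against DMSO of ELISA-measured MCP-1 in a human primary endothelial and mononuclear cell co-culture, 24 h after chemical addition under LPS activation.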

A short description of assay [10]: BSK_LPS_PGE2: BioMAP Diversity Plus: LPS Assay for Prostaglandin E2 (PGE2) Biomarker Activity (AID 2283082). Particulars: primary human HUVEC with PBMC; actives raise or lower the signal. The gist of the method: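 HUVEC plus human PBMC co-culture stimulated with LPS; secreted PGE2 quantified by ELISA 24 h after chemical dosing. Activity fitted bidirectionally against DMSO baseline; parallel SRB staining (0.1% SRB after 10% TCA fixation, 560 nm) flags overt cytotoxicity.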

Read-out in assay [11]: Macrophage colony-stimulating factor (MCSF), CSF1 (gene 1435)
The assay can be described thus: BSK_LPS_MCSF: BioMAP Diversity Plus: LPS Assay for Macrophage colony-stimulating factor (MCSF) Biomarker Activity (AID 2283083). The conditions noted are these: primary human HUVEC with PBMC; actives raise or lower the signal. The gist of the method: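 Bidirectional fit versus DMSO of ELISA-measured M-CSF in co-cultured human umbilical vein endothelial cells and PBMC, sampled 24 h after dosing.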

Read-out in assay [12]: Tissue Factor, F3 (gene 2152)
Briefly: BSK_LPS_TissueFactor: BioMAP Diversity Plus: LPS Assay for Tissue Factor Biomarker Activity (AID 2283084). The conditions noted are these: primary human HUVEC with PBMC; actives raise or lower the signal. The method in brief: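 Read-out: CD142 ELISA, 24 h. System: LPS-driven human endothelial/PBMC co-culture. Analysis: up- or down-signal fitted against DMSO.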

Read-out in assay [13]: Tumor necrosis factor (Homo sapiens) (UniProt P01375)
The assay can be described thus: BSK_LPS_TNFa: BioMAP Diversity Plus: LPS Assay for Tumour Necrosis Factor alpha (TNFa) Biomarker Activity (AID 2283085). The conditions noted are these: primary human HUVEC with PBMC; actives raise or lower the signal. The gist of the method: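 Human umbilical vein endothelial cells co-cultured with PBMC and stimulated with LPS. TNFa was measured by ELISA 24 h after chemical dosing, fitted bidirectionally relative to DMSO.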

Read-out in assay [14]: Vascular cell adhesion molecule 1 (VCAM1), VCAM1 (gene 7412)
Briefly: BSK_LPS_VCAM1: BioMAP Diversity Plus: LPS Assay for Vascular cell adhesion molecule 1 (VCAM1) Biomarker Activity (AID 2283086). Particulars: primary human HUVEC with PBMC; actives raise or lower the signal. The method in brief: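 Human umbilical vein endothelial cells co-cultured with PBMC and stimulated with LPS; VCAM-1 measured by ELISA 24 h after dosing. Bidirectional curve fitting against DMSO baseline; cytotoxicity tracked in parallel by SRB total-protein staining.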

Read-out in assay [15]: CD38, CD38 (gene 952)
The assay can be described thus: BSK_SAg_CD38: BioMAP Diversity Plus: SAg Assay for CD38 Biomarker Activity (AID 2283087). Particulars: primary human HUVEC with PBMC; actives raise or lower the signal. The gist of the method:
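Human HUVEC plus PBMC co-culture stimulated with superantigen; CD38 measured by ELISA 24 h after chemical dosing. Fluorescence read-out, bidirectional fit against DMSO; cytotoxicity tracked in parallel by SRB and Alamar Blue.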

Read-out in assay [16]: CD40, CD40 (gene 958)
Briefly: BSK_SAg_CD40: BioMAP Diversity Plus: SAg Assay for CD40 Biomarker Activity (AID 2283088). The conditions noted are these: primary human HUVEC with PBMC; actives raise or lower the signal. The method in brief: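 Endpoint derived by fitting increases or decreases versus DMSO controls. CD40 is detected by fluorescence ELISA in a human vascular co-culture of endothelium and PBMC at 24 h.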

Read-out in assay [17]: CD69, CD69 (gene 969)
Briefly: BSK_SAg_CD69: BioMAP Diversity Plus: SAg Assay for CD69 Biomarker Activity (AID 2283089).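 For AC50: cell surface CD69 protein quantified by ELISA with fluorescence detection.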 The conditions noted are these: primary human HUVEC with PBMC; actives raise or lower the signal. The method in brief: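 Values derive from bidirectional fitting relative to DMSO vehicle. Cells: umbilical vein endothelium plus peripheral blood mononuclear cells, treated 24 h before fluorescent ELISA for CD69.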

Read-out in assay [18]: Monocyte Chemoattractant Protein-1 (MCP1), CCL2 (gene 6347)
The assay can be described thus: BSK_SAg_MCP1: BioMAP Diversity Plus: SAg Assay for Monocyte Chemoattractant Protein-1 (MCP1) Biomarker Activity (AID 2283090). The conditions noted are these: primary human HUVEC with PBMC; actives raise or lower the signal. The gist of the method:
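MCP-1 levels in the endothelial–PBMC SAg co-culture were quantified by ELISA at 24 h post-dosing; both increases and decreases versus DMSO scored. Cytotoxicity monitored by SRB total protein in parallel cultures.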

Read-out in assay [19]: E-selectin (Homo sapiens) (UniProt P16581)
The assay can be described thus: BSK_SAg_Eselectin: BioMAP Diversity Plus: SAg Assay for Eselectin Biomarker Activity (AID 2283091). Particulars: primary human HUVEC with PBMC; actives raise or lower the signal. The gist of the method: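 Endpoint values derive from bidirectional fitting relative to DMSO, using ELISA-measured E-selectin in a human vascular co-culture (umbilical vein endothelium plus PBMC) sampled 24 h after dosing.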

Read-out in assay [20]: Monokine induced gamma interferon (MIG), CXCL9 (gene 4283)
The assay can be described thus: BSK_SAg_MIG: BioMAP Diversity Plus: SAg Assay for Monokine induced gamma interferon (MIG) Biomarker Activity (AID 2283092). The conditions noted are these: primary human HUVEC with PBMC; actives raise or lower the signal. The gist of the method:
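Values reflect bidirectional fitting of ELISA-measured MIG against DMSO vehicle, taken 24 h after dosing of a co-culture of human umbilical vein endothelial cells and peripheral blood mononuclear cells.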

Sequence of Tumor necrosis factor (Homo sapiens) (P01375 whole entry, looked up): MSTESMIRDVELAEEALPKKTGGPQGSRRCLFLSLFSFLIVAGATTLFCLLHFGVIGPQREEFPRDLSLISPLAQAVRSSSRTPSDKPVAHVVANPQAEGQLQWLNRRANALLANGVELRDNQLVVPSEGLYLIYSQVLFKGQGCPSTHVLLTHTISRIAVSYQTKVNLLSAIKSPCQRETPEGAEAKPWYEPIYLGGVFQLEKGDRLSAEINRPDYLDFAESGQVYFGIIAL
Sequence of E-selectin (Homo sapiens) (P16581 whole entry, looked up): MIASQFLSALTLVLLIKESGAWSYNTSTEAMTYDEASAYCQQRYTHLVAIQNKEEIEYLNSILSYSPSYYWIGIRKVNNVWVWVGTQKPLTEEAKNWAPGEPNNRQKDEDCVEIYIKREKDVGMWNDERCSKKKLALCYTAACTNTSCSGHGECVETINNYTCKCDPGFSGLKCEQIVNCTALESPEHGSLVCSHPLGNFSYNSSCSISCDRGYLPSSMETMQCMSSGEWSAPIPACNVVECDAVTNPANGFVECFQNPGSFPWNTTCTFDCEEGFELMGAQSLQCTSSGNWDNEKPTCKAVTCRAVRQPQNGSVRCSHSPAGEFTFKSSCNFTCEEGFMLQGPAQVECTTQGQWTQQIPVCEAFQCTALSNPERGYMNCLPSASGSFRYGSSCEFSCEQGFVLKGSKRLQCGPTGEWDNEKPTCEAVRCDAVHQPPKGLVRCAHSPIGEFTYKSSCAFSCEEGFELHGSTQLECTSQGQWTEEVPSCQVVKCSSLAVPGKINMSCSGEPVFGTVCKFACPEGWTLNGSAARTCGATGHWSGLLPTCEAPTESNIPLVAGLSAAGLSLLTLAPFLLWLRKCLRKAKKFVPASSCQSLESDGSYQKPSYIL

With `CN(C[C@@H](CC[N+]12CCC(C3CCCCC3)(CC1)CC2)c1ccc(Cl)c(Cl)c1)C(=O)c1cc(C(F)(F)F)cc(C(F)(F)F)c1`, the AC50 – broadly, the concentration giving half of the maximal activity seen – in assay [1] is 9.72 µM (active); in assay [2], 7.39 µM (active); in [3] it was 10.5 µM (active); in [4], 19.1 µM (active); in assay [5], 26.4 µM (active); in [6] it was 24.8 µM (active). Besides, the AC50 in assay [7] is 24.6 µM (active); in [8], 18.4 µM (active); in [9], 23.4 µM (active); in [11], 23.6 µM (active); in assay [12], 25 µM (active); in [13] it was 13.7 µM (active). In addition, the AC50 is 31.3 µM (active) in assay [14]; 13.3 µM (active) in assay [15]; 20 µM (active) in [16]; 21.9 µM (active) in assay [17]; 17.1 µM (active) in [18]; 13.3 µM (active) in [19]. Also, the outcome in [10] was inactive.
On to `CCCCCCCCCCCCO`, for which the AC50 in [1] was 35 µM (active); in [2], 33 µM (active); in assay [3] it was 30.4 µM (active); in assay [5], 19.8 µM (active); in [7], 30.4 µM (active); in assay [8] it was 36.3 µM (active). Moreover, the AC50 in [9] is 34.8 µM (active); in assay [11], 32.2 µM (active); in assay [12], 19.8 µM (active); in [13] it was 29.7 µM (active); in [14], 19.8 µM (active); in [15], 34.7 µM (active). In addition, the AC50 in [16] is 31.6 µM (active); in assay [17] it was 31 µM (active); in assay [18], 30.4 µM (active); in [19], 31.7 µM (active). The result in [4], in assay [6] and in [10] was inactive.
With `CCCCCCCCN(C)CCCCCCCC`, the result in assay [1], in assay [2], in [3], in assay [4], in [5] and in assay [6] was inactive. Also, the outcome in assay [7], in [8], in [9], in assay [10], in [11] and in assay [12] was inactive. Besides, the outcome in assay [13], in assay [14], in [15], in assay [16], in assay [17] and in [18] was inactive. In addition, the outcome in assay [19] was inactive.
For `O=C=NCCCCCCN=C=O`, the outcome in [2], in assay [3], in [4], in [5], in assay [6] and in [7] was inactive. The result in assay [8], in assay [9], in assay [10], in [11], in [12] and in assay [13] was inactive. The result in [14], in assay [15], in assay [16], in assay [17], in assay [18] and in assay [19] was inactive.
Regarding `NC(=O)c1nc(-c2cccc(-c3cc(F)ccc3OCC(F)(F)C(F)(F)F)c2)n[nH]1`, the AC50 in assay [1] is 34 µM (active); in assay [2], 39.7 µM (active); in [3] it was 43.1 µM (active); in [4] it was 22.6 µM (active); in assay [5] it was 37.7 µM (active); in assay [6] it was 33.7 µM (active). The AC50 was 31.6 µM (active) in assay [7]; 41.4 µM (active) in assay [8]; 33.6 µM (active) in assay [9]; 38.2 µM (active) in [10]; 29.4 µM (active) in assay [11]; 33.4 µM (active) in assay [12]. Further, the AC50 in assay [13] was 37.4 µM (active); in assay [14], 35.3 µM (active); in assay [15], 29.5 µM (active); in assay [16], 26.9 µM (active); in assay [17], 26.2 µM (active); in assay [18], 29 µM (active). The concentration at half-maximal activity (AC50) in [19] is 19.3 µM (active).
On to `O=c1ccc2ccccc2o1`, for which the outcome in assay [1], in [2], in assay [3], in assay [4], in assay [5] and in [6] was inactive. Further, the result in assay [7], in assay [8], in assay [9], in assay [10], in assay [11] and in [12] was inactive. Further, the outcome in assay [13], in assay [14], in [15], in assay [16], in assay [17] and in [18] was inactive. The result in [19] and in assay [20] was inactive.
